# Results filed as inconclusive are left out. The source made the active and inactive calls. Calls follow the shape of the dose curve; as a rule, active = well fitted cell-killing curve with a large enough effect; inconclusive = small, poorly fitted or top-dose-only effect; inactive = flat fitted curve, though single readings scatter.
# Test: Cell Viability - LYMP2-022 (AID 987);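 also: 0% = DMSO alone and full effect = tetraoctylammonium bromide at 92 µM; nearly all actives have a fitted effect of over 55% in size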
# Settings: LYMP2-022 lymphoblastoid cell viability; series mostly up to 92.2 µM; viability change, negative = cytotoxic: at the top concentration
# Source text: NIH Chemical Genomics Center [NCGC]
# NIH Molecular Libraries Screening Centers Network [MLSCN]
# National Institutes of Environmental Health Sciences [NIEHS]
# National Toxicology Program [NTP]
# We have developed a 1536-well cell-based assay for quantitative high throughput screening (qHTS) against a number of cell lines to determine in vitro cytotoxicity of small molecules. This particular assay uses a human lymphoblastoid cell line (LYMP2-022) purchased from Coriell Institute for Medical Research.
# NCGC Assay Protocol Summary:
# The CellTiter-Glo luminescent cell viability assay (Promega) is a homogeneous method to measure the number of viable cells in culture. The end point readout of this assay is based on quantitation of intracellular ATP, an indicator of metabolic activity, using the luciferase reaction. Luciferase catalyzes the oxidation of beetle Luciferin to oxyluciferin and light in the presence of ATP. The luminescent signal is proportional to amount of ATP present.
# Using the CellTiter-Glo luminescent cell viability assay, the amount of cellular ATP was measured in the lymphoblastoid cell line with complete culture medium following compound treatment for 24 hours. The assay was performed in opaque white Kalypsys 1536-well plates. In the screen, tetraoctylammonium bromide was used as positive control. Library compounds were measured for their ability to cause acute toxicity in the cell line, as reflected by a decrease in intracellular ATP levels, in a concentration-dependent manner. […] AC50 values were determined from concentration-response data modeled with the standard Hill equation.
# qHTS protocol for CellTiter Glo lymphoblastoid cellular assay
# [Step] [Parameter] [Value] [Description]
# 1. Reagent; 5 uL; 2500 lymphoblastoid cells/well
# 2. Time; 5 hr; 37 C incubation
# 4. Controls; 23 nL; Tetraoctylammonium bromide 6.4pM to 92 uM
# 5. Time; 24 hr; 37 C incubation
# 6. Reagent; 5 uL; CellTiter Glo reagent
# 7. Time; 30 min; Room Temperature
# 8. Detection; Luminescence; Viewlux plate reader
# Keywords: cell viability, cytotoxicity, lymphoblastoid cell line, luminescence, NTPHTS, NTPHTS_NCGC, NIEHS, DSSTox, MLSMR, MLSCN, NIH Roadmap, qHTS, NCGC
row,Structure (SMILES),"viability change, negative = cytotoxic"
1,CCOC(=O)c1ccccc1N,-12% (inactive)
2,c1ccc(Nc2ccc3ccccc3c2)cc1,-4.39% (inactive)
3,O=Cc1ccccc1,-16.2% (inactive)
4,Cc1ccccc1O,-2.77% (inactive)
5,CC(C)COC(=O)c1ccccc1C(=O)OCC(C)C,-13.5% (inactive)
6,COC(=O)c1ccccc1C(=O)OC,4.55% (inactive)
7,Oc1ccccc1Cl,-1.45% (inactive)
8,c1ccc2c(c1)-c1cccc3cccc-2c13,-4.17% (inactive)
9,Oc1c(Cl)c(Cl)c(Cl)c(Cl)c1Cl,-16% (inactive)
10,CCOc1cc(C=O)ccc1O,-2.67% (inactive)
11,CC(=O)/C=C/c1ccccc1,-8.38% (inactive)

# Reference: PubChem BioAssay (NCATS)
